According to publication PMC5540273 (PLoS ONE, 2017):

How the values were obtained:
Details in all cases: concentration: 1 μM,replicates: in singlicate; n = 1
SNARK = test system: T1, SNARK
T1 construct: gene NUAK2

SNRK = test system: SNRK
SRC = test system: SRC
SRMS = test system: SRMS
SRPK1 = test system: SRPK1
SRPK2 = test system: SRPK2
SRPK3 = test system: SRPK3
STK16 = test system: STK16
STK33 = test system: STK33
STK35 = test system: STK35
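Also: KINOMEscan kinase panel screen.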

SMILES	%Inh (SNARK) [%]	%Inh (SNRK) [%]	%Inh (SRC) [%]	%Inh (SRMS) [%]	%Inh (SRPK1) [%]	%Inh (SRPK2) [%]	%Inh (SRPK3) [%]	%Inh (STK16) [%]	%Inh (STK33) [%]	%Inh (STK35) [%]
Cc1n[nH]c2ccc(-c3cc(OC[C@@H](N)Cc4ccccc4)cnc3-c3ccoc3)cc12.O=C(O)C(F)(F)F.O=C(O)C(F)(F)F [GSK507358]	18	0	10	0	61	4	34	6	73	95.9
Cl.Cl.NC[C@H](Cc1ccc(C(F)(F)F)cc1)NC(=O)c1cc(Br)c(-c2ccnc3[nH]ccc23)s1 [GSK1487252]	91.5	0	0	0	47	0	0	16	96.8	0
Cc1cc(C(=O)Nc2ccc(Oc3ccc4nc(NC(=O)C5CC5)cn4n3)cc2)nn1-c1ccccc1	0	0	34	0	8	33	30	18	0	0
CN(C)CCOc1ccc(-c2cc(-c3c[nH]nc3-c3ccccn3)ccn2)cc1 [GW835314]	19	80	20	0	0	0	19	75	0	0
CC(C)N1C(=O)Cc2cc(Nc3ncc(C(F)(F)F)c(NCc4cccc(S(C)(=O)=O)c4)n3)ccc21	82	13	0	0	55	3	24	94.7	0	4
C=CC(=O)Nc1cc2c(Nc3ccc(F)c(Cl)c3)ncnc2cc1OCCCN1CCOCC1 [GW781483]	0	14	71	0	4	32		0	8	
C[C@@H](Oc1cc(-c2cnn(C3CCNCC3)c2)cnc1N)c1c(Cl)ccc(F)c1Cl	96.7	6	83	18	3	0	33	0	0	
Cl.Cl.NC[C@H](CC1CCCCC1)NC(=O)c1cc(Br)c(-c2ccnc3[nH]ccc23)s1 [GSK1581427]	90.5	0	28	0	82	14	87	27	89	23
O=C(NCCCN1CCOC1=O)c1cnc(NCc2cc(Cl)ccc2Cl)nc1NC1CCCC1	0	5	11	0	39	0	26	15	0	13
CN(C)CC(O)COc1ccc(Nc2nccc(-c3cnn4nc(N5CCOCC5)ccc34)n2)cc1 (stereo not drawn) [GW767488]	93.6	31	5	100	76	8	80	98.7	54	5
NC(=O)c1cc(-c2ccccc2)cc2c(C3CCNCC3)c[nH]c12 [GSK301362]	91.8	0	0	0	58	0	0	8	0	49
CCN(CC)CCCCNc1ncc2cc(-c3c(Cl)cccc3Cl)c(NC(=O)NC(C)(C)C)nc2n1	42	12	100	31	35	8	0	4	0	15
Cc1ccc(-n2nc(C(C)(C)C)cc2NC(=O)Nc2ccc(OCCN3CCOCC3)c3ccccc23)cc1 [GW839464]	0	0	0	8	64	0	29	6	21	0
O=C(NCCNc1ccnc(NCc2ccc(F)cc2)n1)c1cc2ccccc2s1 [GSK1379944]	31	0	4	0	13	0	0	78	0	0
Cc1cc2cn[nH]c2cc1-c1cccc2c(N)c(C(N)=O)nnc12	62	11	17	35	49	14	34	0	0	0
C[C@H]1Oc2cc(cnc2N)-c2c(nn(C)c2C#N)CN(C)C(=O)c2ccc(F)cc21	0	0	43	0	9	0	12	0	8	1
Cc1ccc2c(-c3ccncc3)c(-c3ccc(F)cc3)nn2c1.Cl [GW461484]	4	0	7	5	0	17	0	8	14	0
CCn1c(-c2nonc2N)nc2c(C#CC(C)(C)O)nc(OCCN)cc21.Cl.Cl [GSK902056]	11	0	0	0	0	7	17	0	0	0
C[C@@H]1CCN(C(=O)CC#N)C[C@@H]1N(C)c1ncnc2[nH]ccc12	73	15	0	0	39	18	1	0	0	0
CCN(CC)CCOc1ccc(Nc2ncc3cc(-c4c(Cl)cccc4Cl)c(=O)n(C)c3n2)cc1 [SB-601273]	92.6	7	100	90.8	50	70	9	53	62	98.8
Cl.Oc1cc(-c2nc(-c3ccccc3)[nH]c2-c2ccncc2)ccc1Cl [SB-386023]	24	0	88	12	0	0	5	7	0	0
Nc1nc(Nc2ccccc2)cc(-c2ccc3c(N)n[nH]c3c2)n1 [GSK2225749]	21	0	0	0	80	2	83	59	14	0
CNC(=O)c1ccccc1Sc1ccc2c(/C=C/c3ccccn3)n[nH]c2c1	77	9	4	0	82	12	21	12	0	25
COc1ccc(C[C@@H](CN)NC(=O)c2cc(Br)c(-c3ccnc4[nH]ccc34)s2)cc1.Cl.Cl [GSK1389063]	98.2	0	36	0	86	0	28	55	99.2	14
Cl.Cl.Nc1nc(-c2ccc3c(N)n[nH]c3c2)cc(N2CCCC(NC(=O)c3ccccc3)C2)n1 (stereo not drawn) [GSK2286775]	21	0	0	0	56	0	53	31	0	0
CC(C)Nc1cc(-c2ccc3c(N)n[nH]c3c2)nc(N)n1 [GSK2221681]	17	0	0	0	69	0	43	19	0	0
Cc1occc1-c1nc(N)c(OC[C@@H](N)Cc2c[nH]c3ccccc23)cc1-c1cc2c(C)n[nH]c2cn1 [GSK1660450]	96.9	0	95.6	0	71	0	56	3	84	28
